Experimental data published in PubChem BioAssay (EPA / NIEHS).
Some compounds were tested as several samples or in several runs, with calls that do not always agree. Activity calls are given as the source filed them. How the source made its calls: active means hit-call score of the fitted dose curve at least 0.9, where 1 is the maximum; inactive means score below 0.9.

How the values were obtained:
[1] = target: CCAAT/enhancer-binding protein beta (Homo sapiens) (UniProt P17676); assay: ATG_C_EBP_CIS: Attagene CIS-FACTORIAL HepG2 Assay for human CCAAT/Enhancer Binding Protein (C/EBP) beta (AID 2282927); details: HepG2 Attagene cis-factorial transcription factor reporter; actives raise or lower the signal
Sequence of CCAAT/enhancer-binding protein beta (Homo sapiens) (P17676 whole entry, looked up): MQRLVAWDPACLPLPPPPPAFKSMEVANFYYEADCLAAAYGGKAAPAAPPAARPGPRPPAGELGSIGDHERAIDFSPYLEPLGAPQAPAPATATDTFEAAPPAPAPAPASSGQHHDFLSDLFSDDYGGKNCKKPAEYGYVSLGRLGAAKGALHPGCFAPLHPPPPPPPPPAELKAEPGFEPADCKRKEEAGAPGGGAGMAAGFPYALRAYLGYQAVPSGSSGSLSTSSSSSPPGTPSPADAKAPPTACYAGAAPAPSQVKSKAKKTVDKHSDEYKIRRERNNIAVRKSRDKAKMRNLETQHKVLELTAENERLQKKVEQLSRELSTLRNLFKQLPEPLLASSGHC
How it was run: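 Endogenous transcription factor activity in human liver HepG2 cells is inferred from induction of a CEBPB-linked reporter mRNA. Exposure lasts 24 h; activity is fitted in both directions relative to DMSO.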

[2] = ATG_CMV_CIS: Attagene CIS-FACTORIAL HepG2 Assay for human CMV (Internal Marker) (AID 2282928); details: HepG2 CMV promoter reporter, transcription factor profiling; actives raise or lower the signal;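 further: endpoint acts as a background internal control marker rather than a target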
How it was run: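 Cell system: HepG2, transiently transfected multiple reporter units under cis promoters. Exposure: 24 h. Detection: RT-PCR, FAM labeling, HpaI digestion, capillary electrophoresis. Analysis: bidirectional, DMSO baseline.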

[3] = ATG_DR4_LXR_CIS: Attagene CIS-FACTORIAL HepG2 Assay for human Liver X Receptor (LXR), DR4 submotif (AID 2282929); details: HepG2 Attagene DR4 cis-reporter, mRNA transcription; actives raise or lower the signal
How it was run: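 HepG2 cells were transiently transfected with multiple cis-regulated reporter units and dosed for 24 hours. The DR4 reporter mRNA was quantified by RT-PCR, 6-FAM labelling and capillary electrophoresis. Bidirectional fits used DMSO as baseline.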

[4] = target: Aryl hydrocarbon receptor (Homo sapiens) (UniProt P35869); assay: ATG_Ahr_CIS: Attagene CIS-FACTORIAL HepG2 Assay for human Aryl Hydrocarbon Receptor (Ahr) (AID 2282930); details: HepG2 AhR cis-factorial reporter transcription; actives raise or lower the signal
Sequence of Aryl hydrocarbon receptor (Homo sapiens) (P35869 whole entry, looked up): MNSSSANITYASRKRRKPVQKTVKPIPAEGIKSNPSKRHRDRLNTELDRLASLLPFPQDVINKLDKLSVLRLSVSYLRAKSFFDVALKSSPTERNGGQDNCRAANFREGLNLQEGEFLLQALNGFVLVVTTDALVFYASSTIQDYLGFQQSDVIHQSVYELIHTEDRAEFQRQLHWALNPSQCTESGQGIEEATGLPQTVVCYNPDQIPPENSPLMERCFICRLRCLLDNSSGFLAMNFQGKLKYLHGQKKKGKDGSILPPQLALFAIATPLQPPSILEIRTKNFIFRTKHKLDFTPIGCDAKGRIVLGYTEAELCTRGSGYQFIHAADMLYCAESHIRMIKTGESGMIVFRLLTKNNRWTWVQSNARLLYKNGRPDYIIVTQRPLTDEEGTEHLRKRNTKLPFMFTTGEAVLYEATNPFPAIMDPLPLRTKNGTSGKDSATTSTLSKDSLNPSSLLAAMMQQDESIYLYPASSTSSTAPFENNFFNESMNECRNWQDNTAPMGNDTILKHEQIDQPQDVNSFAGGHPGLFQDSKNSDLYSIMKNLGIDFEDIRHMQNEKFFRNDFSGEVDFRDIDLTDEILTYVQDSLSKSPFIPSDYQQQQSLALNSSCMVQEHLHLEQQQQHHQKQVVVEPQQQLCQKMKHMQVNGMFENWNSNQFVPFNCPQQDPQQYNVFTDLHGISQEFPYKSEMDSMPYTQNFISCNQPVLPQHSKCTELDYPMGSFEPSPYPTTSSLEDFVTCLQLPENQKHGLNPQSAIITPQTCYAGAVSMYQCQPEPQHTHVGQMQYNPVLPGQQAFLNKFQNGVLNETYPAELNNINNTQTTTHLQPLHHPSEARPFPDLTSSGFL
How it was run: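 Transient MRTU transfection of HepG2 → 24 h compound exposure → total RNA, oligo(dT) RT → PCR, 6-FAM extension, HpaI cut → CE fluorescence. DMSO = baseline; bidirectional curve fit.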

[5] = ATG_AP_1_CIS: Attagene CIS-FACTORIAL HepG2 Assay for human Activator Protein 1 (AP-1) (AID 2282931); details: HepG2 Attagene cis-factorial AP-1 reporter mRNA; actives raise or lower the signal
How it was run: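 HepG2 cells transiently transfected with cis-element-driven reporter transcription units, dosed for 24 hours. Reporter mRNA measured by RT-PCR, 6-FAM labelling, HpaI digestion and capillary electrophoresis. Bidirectional fitting against DMSO baseline.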

[6] = ATG_BRE_CIS: Attagene CIS-FACTORIAL HepG2 Assay for human Bone Morphogenetic Protein (BMP) Response Element (BRE) (AID 2282933); details: HepG2 BMP response element reporter, Attagene transcription factor profiling; actives raise or lower the signal
How it was run: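 After a 24 h chemical treatment, transiently transfected HepG2 cells were lysed for RNA; reporter transcripts were quantified by fluorescent RT-PCR and capillary electrophoresis, normalised to DMSO.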

[7] = target: Retinoic acid receptor alpha (Homo sapiens) (UniProt P10276); assay: ATG_DR5_RAR_CIS: Attagene CIS-FACTORIAL HepG2 Assay for human Retinoic Acid Receptor Alpha (RARE), DR5 submotif (AID 2282934); details: HepG2 Attagene cis-factorial RARE DR5 reporter, mRNA; actives raise or lower the signal;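 on AC50: reporter responds to endogenous RAR alpha beta and gamma in HepG2 not RARA alone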
Sequence of Retinoic acid receptor alpha (Homo sapiens) (P10276 whole entry, looked up): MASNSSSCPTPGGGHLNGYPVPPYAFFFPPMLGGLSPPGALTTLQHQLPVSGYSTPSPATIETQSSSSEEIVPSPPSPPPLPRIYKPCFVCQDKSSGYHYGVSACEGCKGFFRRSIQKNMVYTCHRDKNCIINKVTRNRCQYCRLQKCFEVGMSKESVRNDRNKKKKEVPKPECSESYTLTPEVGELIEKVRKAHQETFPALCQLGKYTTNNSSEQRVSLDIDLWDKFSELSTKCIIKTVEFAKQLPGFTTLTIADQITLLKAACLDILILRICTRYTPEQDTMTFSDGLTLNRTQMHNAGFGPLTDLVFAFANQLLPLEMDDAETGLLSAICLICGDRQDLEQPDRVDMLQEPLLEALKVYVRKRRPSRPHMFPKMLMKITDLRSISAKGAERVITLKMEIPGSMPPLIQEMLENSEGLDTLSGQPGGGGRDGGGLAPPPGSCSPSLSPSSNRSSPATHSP
How it was run: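 Transient MRTU transfection of HepG2; 24 h compound treatment; TriZol RNA, oligo(dT) RT, PCR, FAM labelling, capillary electrophoresis. Bidirectional fit vs DMSO. Endogenous TF activity at DR5 RARE.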

[8] = target: Transcription factor E2F1 (Homo sapiens) (UniProt Q01094); assay: ATG_E2F_CIS: Attagene CIS-FACTORIAL HepG2 Assay for human E2F Transcription Factor 1 (AID 2282935); details: HepG2 Attagene cis-reporter, E2F reporter RNA transcripts; actives raise or lower the signal
Sequence of Transcription factor E2F1 (Homo sapiens) (Q01094 whole entry, looked up): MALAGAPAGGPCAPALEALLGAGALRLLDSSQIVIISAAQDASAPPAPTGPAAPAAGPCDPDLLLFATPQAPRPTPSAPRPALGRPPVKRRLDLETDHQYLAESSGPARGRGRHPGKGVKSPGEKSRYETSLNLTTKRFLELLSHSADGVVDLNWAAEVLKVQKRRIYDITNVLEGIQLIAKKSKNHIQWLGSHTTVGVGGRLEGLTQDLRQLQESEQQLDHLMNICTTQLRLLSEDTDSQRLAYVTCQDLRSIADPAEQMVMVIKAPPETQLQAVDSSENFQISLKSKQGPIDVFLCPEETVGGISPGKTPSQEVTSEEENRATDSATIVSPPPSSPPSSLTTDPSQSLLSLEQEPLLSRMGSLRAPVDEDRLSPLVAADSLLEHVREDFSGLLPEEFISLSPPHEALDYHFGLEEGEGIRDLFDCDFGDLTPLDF
How it was run: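 Total RNA from 24 h-treated, reporter-transfected HepG2 cells undergoes DNase I treatment, oligo(dT) reverse transcription, PCR and 6-FAM primer extension before capillary electrophoresis.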

[9] = ATG_E_Box_CIS: Attagene CIS-FACTORIAL HepG2 Assay for human Enhancer Box (E-box) (AID 2282936); details: HepG2 E-box cis-reporter transcription, actives raise or lower the signal
How it was run: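 DMSO served as negative control and baseline for bidirectional fitting. Human hepatoma HepG2 cells, transiently transfected with cis-reporter constructs, were dosed 24 h; reporter mRNA read by RT-PCR and capillary electrophoresis.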

[10] = ATG_AP_2_CIS: Attagene CIS-FACTORIAL HepG2 Assay for human Activator Protein 2 (AP-2) (AID 2282932); details: HepG2 AP-2 cis-reporter, Attagene transcription factor profiling; actives raise or lower the signal
How it was run: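 Step one: transient transfection of HepG2 with reporter transcription units. Step two: 24 h chemical exposure. Step three: RNA extraction, RT-PCR, labelled fragment analysis by capillary electrophoresis; DMSO serves as baseline.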

Cc1cc(C)c(C(=O)P(=O)(c2ccccc2)c2ccccc2)c(C)c1
outcome [1]: inactive
outcome [2]: inactive
AC50 [3]: 11.5 µM (active)
outcome [4]: inactive
outcome [5]: inactive
outcome [6]: inactive
outcome [7]: inactive
outcome [8]: inactive
AC50 [9]: 54.9 µM (active)

NC(=O)C(F)(F)C(F)(F)F
outcome [1]: inactive
outcome [2]: inactive
outcome [3]: inactive
outcome [4]: inactive
outcome [5]: inactive
outcome [6]: inactive
outcome [7]: inactive
outcome [8]: inactive
outcome [9]: inactive

O=[N+]([O-])c1ccccc1
outcome [1]: inactive
outcome [2]: inactive
outcome [4]: inactive
outcome [5]: inactive
outcome [6]: inactive
outcome [7]: inactive
outcome [8]: inactive
outcome [9]: inactive

CC(C)(C)c1ccc(O)cc1
outcome [1]: inactive
AC50 [2]: 100 µM (active)
outcome [3]: inactive
outcome [4]: inactive
outcome [10]: inactive
AC50 [6]: 58.1 µM (active)
outcome [8]: inactive
outcome [9]: inactive

CCC1(c2ccccc2)C(=O)N=C(O)NC1=O (centres undefined)
outcome [1]: inactive
outcome [2]: inactive
outcome [4]: inactive
outcome [5]: inactive
outcome [10]: inactive
outcome [6]: inactive
outcome [8]: inactive
outcome [9]: inactive

Nc1ccc(Cl)cc1
outcome [1]: inactive
outcome [2]: inactive
outcome [3]: inactive
outcome [4]: inactive
outcome [5]: inactive
outcome [6]: inactive
outcome [8]: inactive
outcome [9]: inactive

ClC(Cl)c1ccccc1
outcome [1]: inactive
outcome [2]: inactive
outcome [4]: inactive
outcome [5]: inactive
outcome [10]: inactive
outcome [6]: inactive
outcome [7]: inactive
outcome [8]: inactive
outcome [9]: inactive

OCC(F)(F)OC(F)(F)C(F)(F)OC(F)(F)C(F)(F)OC(F)(F)CO
outcome [1]: inactive
outcome [2]: inactive
outcome [4]: inactive
outcome [5]: inactive
outcome [10]: inactive
outcome [6]: inactive
outcome [7]: inactive
outcome [8]: inactive
outcome [9]: inactive

O=C(CBr)OCc1ccccc1
outcome [1]: inactive
outcome [2]: inactive
outcome [4]: inactive
outcome [5]: inactive
outcome [10]: inactive
outcome [6]: inactive
outcome [7]: inactive
outcome [8]: inactive
outcome [9]: inactive

CNC(=O)Oc1ccc(N(C)C)c(C)c1
outcome [1]: inactive
outcome [2]: inactive
outcome [4]: inactive
outcome [5]: inactive
outcome [10]: inactive
outcome [6]: inactive
outcome [7]: inactive
outcome [8]: inactive
outcome [9]: inactive

CC(=O)c1ccc(-c2ccccc2)cc1
outcome [1]: inactive
outcome [2]: inactive
AC50 [4]: 56.5 µM (active)
outcome [5]: inactive
outcome [6]: inactive
outcome [7]: inactive
outcome [8]: inactive
outcome [9]: inactive

Clc1ccc(Oc2ccccc2)cc1
outcome [1]: inactive
outcome [2]: inactive
outcome [4]: inactive
outcome [5]: inactive
outcome [10]: inactive
outcome [6]: inactive
outcome [7]: inactive
outcome [8]: inactive
outcome [9]: inactive

CCOP(=S)(OCC)SCn1nnc2ccccc2c1=O
outcome [1]: inactive
outcome [2]: inactive
outcome [4]: inactive
outcome [5]: inactive
outcome [10]: inactive
AC50 [6]: 173 µM (active)
outcome [7]: inactive
outcome [8]: inactive
outcome [9]: inactive

CCOP(=S)(OCC)SCSc1ccc(Cl)cc1
outcome [1]: inactive
outcome [2]: inactive
outcome [4]: inactive
outcome [5]: inactive
outcome [10]: inactive
outcome [6]: inactive
outcome [7]: inactive
outcome [8]: inactive
outcome [9]: inactive

N#C/C=C/c1ccccc1
outcome [1]: inactive
outcome [2]: inactive
outcome [3]: inactive
outcome [4]: inactive
outcome [5]: inactive
outcome [6]: inactive
outcome [7]: inactive
outcome [8]: inactive
outcome [9]: inactive

CC1=C(C(=O)Nc2ccccc2)S(=O)(=O)CCO1
outcome [1]: inactive
AC50 [2]: 45.4 µM (active)
outcome [4]: inactive
AC50 [5]: 66.8 µM (active)
AC50 [6]: 6.73 µM (active)
outcome [7]: inactive
outcome [8]: inactive
AC50 [9]: 21.8 µM (active)

ClC(Cl)=C(c1ccc(Cl)cc1)c1ccccc1Cl
outcome [1]: inactive
AC50 [2]: 36.5 µM (active)
AC50 [3]: 27.3 µM (active)
AC50 [4]: 27.2 µM (active)
AC50 [5]: 57.5 µM (active)
outcome [6]: inactive
AC50 [7]: 27 µM (active)
outcome [8]: inactive
AC50 [9]: 63.6 µM (active)

O=[N+]([O-])c1ccc(Cl)c(Cl)c1
outcome [1]: inactive
outcome [2]: inactive
outcome [4]: inactive
outcome [5]: inactive
outcome [6]: inactive
outcome [7]: inactive
outcome [8]: inactive
outcome [9]: inactive

OCC(F)(F)OC(F)(F)C(F)(F)OC(F)(F)CO
outcome [1]: inactive
outcome [2]: inactive
outcome [4]: inactive
outcome [5]: inactive
outcome [6]: inactive
outcome [7]: inactive
outcome [8]: inactive
outcome [9]: inactive

COC(=O)C(F)(F)C(F)(F)OC(F)(C(F)(F)F)C(F)(F)OC(F)=C(F)F (centres undefined)
outcome [1]: inactive
outcome [2]: inactive
outcome [4]: inactive
AC50 [5]: 9.89 µM (active)
outcome [5]: inactive
outcome [10]: inactive
outcome [6]: inactive
outcome [7]: inactive
outcome [8]: inactive
outcome [9]: inactive

O=P(OCC(Br)CBr)(OCC(Br)CBr)OCC(Br)CBr (centres undefined)
outcome [1]: inactive
outcome [2]: inactive
AC50 [4]: 19.5 µM (active)
AC50 [5]: 53.9 µM (active)
AC50 [10]: 40.1 µM (active)
AC50 [6]: 20.6 µM (active)
outcome [7]: inactive
outcome [8]: inactive
outcome [9]: inactive

O=P1(N(CCCl)CCCl)NCCCO1 (centres undefined)
outcome [1]: inactive
outcome [2]: inactive
outcome [4]: inactive
outcome [5]: inactive
outcome [10]: inactive
outcome [6]: inactive
outcome [8]: inactive
outcome [9]: inactive

CCOP(=S)(Oc1ccc([N+](=O)[O-])cc1)c1ccccc1 (centres undefined)
outcome [1]: inactive
outcome [2]: inactive
outcome [4]: inactive
AC50 [5]: 22.1 µM (active)
outcome [10]: inactive
AC50 [6]: 62.6 µM (active)
outcome [7]: inactive
outcome [8]: inactive
outcome [9]: inactive

c1ccc2c(c1)Nc1ccccc1S2
outcome [1]: inactive
AC50 [2]: 21.3 µM (active)
outcome [5]: inactive
outcome [10]: inactive
AC50 [6]: 41.7 µM (active)
outcome [7]: inactive
outcome [8]: inactive
outcome [9]: inactive

CCN(CC)c1ccccc1
outcome [1]: inactive
outcome [2]: inactive
outcome [4]: inactive
outcome [5]: inactive
outcome [10]: inactive
outcome [6]: inactive
outcome [8]: inactive
outcome [9]: inactive

CCNc1nc(Cl)nc(NC(C)(C)C)n1
outcome [1]: inactive
outcome [3]: inactive
outcome [4]: inactive
outcome [5]: inactive
outcome [10]: inactive
outcome [6]: inactive
outcome [7]: inactive
outcome [8]: inactive
outcome [9]: inactive

CC(Cl)(Cl)C(=O)O
outcome [1]: inactive
outcome [3]: inactive
outcome [4]: inactive
outcome [5]: inactive
outcome [6]: inactive
outcome [8]: inactive
outcome [9]: inactive

O=c1[nH]c2ccccc2c(=O)o1
outcome [1]: inactive
AC50 [4]: 89.5 µM (active)
outcome [5]: inactive
outcome [10]: inactive
outcome [6]: inactive
outcome [7]: inactive
outcome [8]: inactive
outcome [9]: inactive
